Results as given in the supplement of paper PMC12645437, “Orthogonal IMiD-Degron Pairs Induce Selective Protein Degradation in Cells” (ACS Chemical Biology, 2025).
The full ranking holds about 8,300 sequences; the median of “log2 fold change of degron read counts, EGFP-low vs EGFP+ sorted cells (limma voom), compound-induced degradation” is about -1.1, and the highest 2% start at about 3.2. Shown is part of a subset that was picked to be rich in the highest values.

T1: CRBN, Q96SW2
T1 chain: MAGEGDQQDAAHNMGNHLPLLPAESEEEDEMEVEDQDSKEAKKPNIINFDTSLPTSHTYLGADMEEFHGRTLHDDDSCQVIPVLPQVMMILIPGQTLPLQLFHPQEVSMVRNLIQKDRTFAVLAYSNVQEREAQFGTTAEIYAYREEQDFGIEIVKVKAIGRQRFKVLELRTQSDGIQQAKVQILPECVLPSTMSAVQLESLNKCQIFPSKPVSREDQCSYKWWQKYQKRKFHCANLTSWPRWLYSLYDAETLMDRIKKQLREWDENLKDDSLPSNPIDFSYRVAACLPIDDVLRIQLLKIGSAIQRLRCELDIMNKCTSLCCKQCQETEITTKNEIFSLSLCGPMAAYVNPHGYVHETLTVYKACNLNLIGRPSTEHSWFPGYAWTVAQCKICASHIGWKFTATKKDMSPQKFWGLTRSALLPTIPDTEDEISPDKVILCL

B1: 46F_47S_49P_50I_52G_53R_54C_55F_67L_, Q9UKT9 (peptide)
chain: FSCPICGRCFTQKGNLLRHIKL
B2: 46F_47Y_49D_50Q_52G_53A_54F_55F_67L_, Q9UKT9 (peptide)
chain: FYCDQCGAFFTQKGNLLRHIKL
B3: 46F_47L_49E_50I_52G_53R_54I_55F_67L_, Q9UKT9 (peptide)
chain: FLCEICGRIFTQKGNLLRHIKL
B4: 46F_47R_49N_50Q_52G_53A_54V_55F_67L_, Q9UKT9 (peptide)
chain: FRCNQCGAVFTQKGNLLRHIKL
B5: 46F_47L_49E_50I_52G_53R_54N_55F_67L_, Q9UKT9 (peptide)
chain: FLCEICGRNFTQKGNLLRHIKL
B6: 46F_47V_49N_50V_52G_53A_54H_55F_67L_, Q9UKT9 (peptide)
chain: FVCNVCGAHFTQKGNLLRHIKL
B7: 46F_47A_49P_50Q_52G_53A_54K_55F_67L_, Q9UKT9 (peptide)
chain: FACPQCGAKFTQKGNLLRHIKL
B8: 46F_47E_49P_50I_52G_53H_54A_55F_67L_, Q9UKT9 (peptide)
chain: FECPICGHAFTQKGNLLRHIKL
B9: 46F_47S_49N_50I_52G_53A_54G_55F_67L_, Q9UKT9 (peptide)
chain: FSCNICGAGFTQKGNLLRHIKL
B10: 46F_47W_49E_50I_52G_53A_54T_55F_67L_, Q9UKT9 (peptide)
chain: FWCEICGATFTQKGNLLRHIKL
B11: 46F_47V_49E_50I_52G_53A_54T_55F_67L_, Q9UKT9 (peptide)
chain: FVCEICGATFTQKGNLLRHIKL
B12: 46F_47G_49E_50I_52G_53A_54T_55F_67L_, Q9UKT9 (peptide)
chain: FGCEICGATFTQKGNLLRHIKL
B13: 46F_47F_49E_50I_52G_53H_54I_55F_67L_, Q9UKT9 (peptide)
chain: FFCEICGHIFTQKGNLLRHIKL
B14: 46L_47A_49E_50I_52G_53F_54S_55C_67L_, Q9UKT9 (peptide)
chain: LACEICGFSCTQKGNLLRHIKL
B15: 46L_47S_49E_50I_52G_53F_54S_55C_67L_, Q9UKT9 (peptide)
chain: LSCEICGFSCTQKGNLLRHIKL
B16: 46L_47W_49E_50I_52G_53F_54S_55C_67L_, Q9UKT9 (peptide)
chain: LWCEICGFSCTQKGNLLRHIKL
B17: 46L_47D_49E_50I_52G_53F_54S_55C_67L_, Q9UKT9 (peptide)
chain: LDCEICGFSCTQKGNLLRHIKL
B18: 46L_47N_49E_50I_52G_53F_54S_55C_67L_, Q9UKT9 (peptide)
chain: LNCEICGFSCTQKGNLLRHIKL
B19: 46L_47R_49E_50I_52G_53F_54S_55C_67L_, Q9UKT9 (peptide)
chain: LRCEICGFSCTQKGNLLRHIKL
B20: 46L_47G_49E_50I_52G_53F_54S_55C_67L_, Q9UKT9 (peptide)
chain: LGCEICGFSCTQKGNLLRHIKL
B21: 46L_47E_49E_50I_52G_53F_54S_55C_67L_, Q9UKT9 (peptide)
chain: LECEICGFSCTQKGNLLRHIKL
B22: 46L_47H_49E_50I_52G_53F_54S_55C_67L_, Q9UKT9 (peptide)
chain: LHCEICGFSCTQKGNLLRHIKL
B23: 46L_47L_49E_50I_52G_53F_54S_55C_67L_, Q9UKT9 (peptide)
chain: LLCEICGFSCTQKGNLLRHIKL
B24: 46L_47Q_49E_50I_52G_53F_54S_55C_67L_, Q9UKT9 (peptide)
chain: LQCEICGFSCTQKGNLLRHIKL
B25: 46L_47V_49E_50I_52G_53F_54S_55C_67L_, Q9UKT9 (peptide)
chain: LVCEICGFSCTQKGNLLRHIKL
B26: 46F_47L_49D_50I_52G_53A_54C_55F_67L_, Q9UKT9 (peptide)
chain: FLCDICGACFTQKGNLLRHIKL
B27: 46F_47T_49N_50Q_52G_53R_54M_55F_67L_, Q9UKT9 (peptide)
chain: FTCNQCGRMFTQKGNLLRHIKL
B28: 46F_47K_49P_50V_52G_53A_54N_55F_67L_, Q9UKT9 (peptide)
chain: FKCPVCGANFTQKGNLLRHIKL

Target: T1, CRBN, Q96SW2
Assay: log2 fold change of degron read counts, EGFP-low vs EGFP+ sorted cells (limma voom), compound-induced degradation; higher = more compound-induced degradation of the degron-EGFP fusion; degrons are variants of IKZF1/3 zinc finger 2; compound dose not given here
Details: Jurkat, 18 h
[1] = compound: compound 19 (5-tert-butyl-thalidomide)
[2] = compound: compound 22 (5-morpholino-thalidomide)
[3] = compound: compound 33 (diphenyl IMiD analogue)
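Further: pooled lentiviral library of zinc finger degron-EGFP fusions in mCherry-positive Jurkat cells, FACS-sorted after compound exposure, with degron abundance counted by next-generation sequencing.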

Sequence	log2 fold change of degron read counts [1]	log2 fold change of degron read counts [2]	log2 fold change of degron read counts [3]	log2 fold change of degron read counts (compound: thalidomide)
B1	-0.773	-1.2	0.835	-0.39
B2	-0.965	-1.17	-1.35	-2.48
B3	-1.35	-1.7	-0.45	-0.0614
B4	-2.12	-2.1	-1.19	-1.75
B5	-2.29	-2.99	-1.84	-0.409
B6	-1.72	-0.867	0.0144	-0.327
B7	1.62	-1.34	-2.13	-1.03
B8	-2.37	-2.63	-1.62	-1.53
B9	1.15	0.769	0.918	0.088
B10	3.05	3.73	1.97	0.793
B11	0.63	1.64	1.82	2.54
B12	3.22	2.59	1.76	1.11
B13	-0.448	-0.503	-0.957	-1.04
B14	3.41	2.96	0.73	1.55
B15	2.75	2.53	1.7	1.8
B16	3.66	3.79	3.08	1.89
B17	0.356	-1.04	-1.04	-0.00753
B18	1.58	-0.0234	-0.0305	0.742
B19	2.23	1.56	2.62	2.99
B20	1.24	0.532	-0.284	-0.251
B21	0.457	-1.92	1.25	2.46
B22	3.19	3.16	2.27	2.44
B23	1.68	-0.0296	1.49	2.43
B24	2.41	1.96	1.77	3.58
B25	2.39	3.11	2.52	3.33
B26	-0.48	-1.68	0.21	-0.568
B27	-2.42	-2.23	-3.36	-2.15
B28	-1.23	-1.7	-1.75	-0.842
